Reference: PubChem BioAssay (EPA / NIEHS)
Where “and” joins values, the source holds several entries; their conditions need not be identical. Identical values can stand only once. Inconclusive results are not listed. Where a structure was tested more than once in an assay, its records may differ in their call. Calls of active or inactive are those of the source. How the source made its calls: active means hit-call score of the fitted dose curve at least 0.9, where 1 is the maximum; inconclusive means response in the unintended direction; inactive means score below 0.9.

System: chicken Androgen Receptor (AR), gene 422165
Experiment: ATG_chAR_XSP1: Attagene TRANS-FACTORIAL Multi-Species (XSP1) HepG2 Assay for chicken Androgen Receptor (AR) (AID 2283768)
How it was run: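 Reporter mRNA read by RT-PCR with fluorescent labelling and capillary electrophoresis 24 h after chemical dosing of transiently transfected HepG2 cells. Chicken AR-Gal4 chimera, partially stimulated with 3 nM 6-alpha-fluorotestosterone; activity fitted upward relative to DMSO.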

Compound | AC50 | outcome
O=C(c1ccc(O)cc1O)c1ccc(O)cc1O | 133 nM (active) | –
CC1(C)C(C=C(Cl)Cl)C1C(=O)OCc1cccc(Oc2ccccc2)c1 (centres undefined) | – | inactive
CCCCC(CC)COC(=O)c1ccccc1C(=O)O (centres undefined) | 26500 nM (active) | –

System: zebrafish Androgen Receptor (AR), gene 100005148
Experiment: ATG_zfAR_XSP1: Attagene TRANS-FACTORIAL Multi-Species (XSP1) HepG2 Assay for zebrafish Androgen Receptor (AR) (AID 2283771)
How it was run: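 Gain-of-signal versus DMSO was measured as reporter transcripts quantified by RT-PCR, fluorescent labelling and capillary electrophoresis after 24 h chemical exposure. The cells were HepG2 expressing a chimeric zebrafish AR-GAL4, co-stimulated with 3 nM 6-alpha-fluorotestosterone.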

Compound | outcome | AC50
CC(=O)S[C@@H]1CC2=CC(=O)CC[C@]2(C)[C@H]2CC[C@@]3(C)[C@@H](CC[C@@]34CCC(=O)O4)[C@H]12 | inactive | –
CC1(C)C(C=C(Cl)Cl)C1C(=O)OCc1cccc(Oc2ccccc2)c1 (centres undefined) | inactive | –
C#C[C@]1(O)CC[C@H]2[C@@H]3CCC4=CC(=O)CC[C@@H]4[C@H]3CC[C@@]21CC | – | 1.12 nM (active) and 0.357 nM (active)
CCCCC(CC)COC(=O)c1ccccc1C(=O)O (centres undefined) | inactive | –
C=CCOC(Cn1ccnc1)c1ccc(Cl)cc1Cl (centres undefined) | inactive | –
CCCCC(CC)CN1C(=O)C2C3C=CC(C3)C2C1=O (centres undefined) | inactive | –

Target: zebrafish Estrogen Receptor (ESR1), esr1 (gene 259252) (UniProt P57717)
Experiment: ATG_zfER1_XSP1: Attagene TRANS-FACTORIAL Multi-Species (XSP1) HepG2 Assay for zebrafish Estrogen Receptor (ESR1) (AID 2283772)
How it was run: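 HepG2 cells were transiently transfected with multiplexed GAL4-UAS reporter units driven by chimeric NR-GAL4 proteins, dosed for 24 h with 3 nM 6-alpha-fluorotestosterone present, and reporter mRNA quantified by RT-PCR and capillary electrophoresis versus DMSO.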

Chain of zebrafish Estrogen Receptor (ESR1), esr1 (gene 259252) (P57717 whole entry, looked up): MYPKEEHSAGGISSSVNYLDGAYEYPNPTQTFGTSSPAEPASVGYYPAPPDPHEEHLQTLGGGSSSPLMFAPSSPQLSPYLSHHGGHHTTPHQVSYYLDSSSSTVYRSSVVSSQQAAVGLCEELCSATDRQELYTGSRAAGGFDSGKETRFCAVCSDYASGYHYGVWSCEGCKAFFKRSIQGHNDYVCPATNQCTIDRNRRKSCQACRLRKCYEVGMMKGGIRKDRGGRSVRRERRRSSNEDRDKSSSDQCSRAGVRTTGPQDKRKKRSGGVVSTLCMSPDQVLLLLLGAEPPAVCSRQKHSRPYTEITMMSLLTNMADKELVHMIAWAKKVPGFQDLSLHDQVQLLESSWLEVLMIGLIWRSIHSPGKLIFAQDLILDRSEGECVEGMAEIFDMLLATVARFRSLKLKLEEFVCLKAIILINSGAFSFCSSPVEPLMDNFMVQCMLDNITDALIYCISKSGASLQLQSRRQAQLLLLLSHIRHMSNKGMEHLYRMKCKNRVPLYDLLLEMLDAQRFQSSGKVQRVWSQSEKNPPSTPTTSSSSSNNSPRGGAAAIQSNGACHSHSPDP

Compound | AC50 | outcome
CC(C)CCCCCCc1ccc(O)cc1 | 2680 nM (active) | –
O=C(c1ccc(O)cc1O)c1ccc(O)cc1O | 1380 nM (active) | –
Oc1ccc(C(c2ccc(O)cc2)C(Cl)(Cl)Cl)cc1 | – | inactive
CC(C)(c1ccc(O)cc1)c1ccc(O)cc1 | 1260 nM (active) | –
CC(=O)S[C@@H]1CC2=CC(=O)CC[C@]2(C)[C@H]2CC[C@@]3(C)[C@@H](CC[C@@]34CCC(=O)O4)[C@H]12 | – | inactive
CC1(C)C(C=C(Cl)Cl)C1C(=O)OCc1cccc(Oc2ccccc2)c1 (centres undefined) | – | inactive
C#C[C@]1(O)CC[C@H]2[C@@H]3CCC4=CC(=O)CC[C@@H]4[C@H]3CC[C@@]21CC | – | inactive
C=CCOC(Cn1ccnc1)c1ccc(Cl)cc1Cl (centres undefined) | – | inactive
CCCCC(CC)CN1C(=O)C2C3C=CC(C3)C2C1=O (centres undefined) | – | inactive

System: zebrafish Estrogen Receptor (ESR2B), gene 317733
Experiment: ATG_zfER2b_XSP1: Attagene TRANS-FACTORIAL Multi-Species (XSP1) HepG2 Assay for zebrafish Estrogen Receptor (ESR2B) (AID 2283773)
How it was run: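 Multiplexed TRANS format in transfected HepG2 liver cells, chimeric NR-Gal4 from zebrafish ESR2B. 24 h dosing; medium contains 3 nM 6-alpha-fluorotestosterone. mRNA induction by RT-PCR/CE, positive direction vs DMSO.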

Compound | AC50 | outcome
CC(C)CCCCCCc1ccc(O)cc1 | 571 nM (active) | –
O=C(c1ccc(O)cc1O)c1ccc(O)cc1O | 940 nM (active) | –
Oc1ccc(C(c2ccc(O)cc2)C(Cl)(Cl)Cl)cc1 | 131 nM (active) | –
CC(C)(c1ccc(O)cc1)c1ccc(O)cc1 | 811 nM (active) | –
CC(=O)S[C@@H]1CC2=CC(=O)CC[C@]2(C)[C@H]2CC[C@@]3(C)[C@@H](CC[C@@]34CCC(=O)O4)[C@H]12 | 82200 nM (active) | –
CC1(C)C(C=C(Cl)Cl)C1C(=O)OCc1cccc(Oc2ccccc2)c1 (centres undefined) | 19800 nM (active) | –
C#C[C@]1(O)CC[C@H]2[C@@H]3CCC4=CC(=O)CC[C@@H]4[C@H]3CC[C@@]21CC | 451 nM (active) | inactive
CCCCC(CC)COC(=O)c1ccccc1C(=O)O (centres undefined) | 62500 nM (active) | –
C=CCOC(Cn1ccnc1)c1ccc(Cl)cc1Cl (centres undefined) | 20500 nM (active) | –
CCCCC(CC)CN1C(=O)C2C3C=CC(C3)C2C1=O (centres undefined) | 27400 nM (active) | –
